Source: PubChem BioAssay
HT1080 IDH1KD tx – qHTS for induction of synthetic lethality in tumor cells producing 2HG: qHTS for the HT-1080-IDH1KD cell line | HT-1080 IDH1 knockdown viability, ATP luminescence, 48 h | Potency, µM (highest dose often 46.1 µM), most hits filed as cytotoxic | hit rate 2% among 360,000 | AID 686971, 2013
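Assay cells: HT-1080 with IDH1 knockdown, 750 per well, RPMI/5% FBS. Exposure: 48 h at 37 °C following 2 h pre-incubation. Read: CellTiter-Glo luminescence; fitted concentration-response, curve class assigned.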
TDP1 cell noCPT – qHTS for Inhibitors of human tyrosyl-DNA phosphodiesterase 1 (TDP1): qHTS in cells in absence of CPT. DT40 Tdp1-/- hTDP1 cells, no CPT, ATP luminescence, 48 h. Potency, µM (top dose mostly 46.2 µM), hits mostly inhibitors. hit rate 15% among 420,000; also: nearly all actives have a fitted effect of over 55% in size
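Compound effects on proliferation are scored in DT40 Tdp1-/-;hTDP1 cells in the absence of CPT. ATP levels (CellTiter-Glo luminescence) are recorded after a ≥48 hr, 37 °C incubation.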
IL1B secr inh – qHTS for Inhibitors of Inflammasome Signaling: IL-1-beta AlphaLISA Primary Screen; THP-1 LPS/ATP IL-1B secretion, AlphaLISA, 16 h; stronger effect = lower value; activity change, % at 57.5 µM; hit rate 4.7% among 360,000; in the data active = activity change below about -50%; inconclusive = mostly about -30% to -49%
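THP-1 cells pretreated 1 hr with compounds (up to 57.5 uM final), then stimulated with LPS (250 ng/mL final) plus ATP (1.25 mM final); secreted IL-1B measured by AlphaLISA after 16 hr, decreased signal indicating inhibition.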
HT1080-NT tox – qHTS for induction of synthetic lethality in tumor cells producing 2HG: qHTS for the HT-1080-NT fibrosarcoma cell line; HT-1080-NT fibrosarcoma viability, CellTiter-Glo ATP luminescence, 48 h; Potency, µM (top dose mostly 46.1 µM), hits mostly cytotoxic; hit rate 1.6% among 360,000;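 also: NT is the 2HG producing partner of a matched IDH1 knockdown line; nearly all actives have a fitted effect of over 55% in size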
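Viability by CellTiter-Glo luminescence after 48 h compound exposure at 37C of HT-1080-NT cells (750/well, RPMI, 5% FBS). % activity scaled between DMSO wells and medium-only wells, then curve-fitted and categorized by curve class.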
ALOX12 inh – Primary qHTS assay for inhibitors of human arachidonate 12S-lipoxygenase (ALOX12): Round 2; purified 12hLO, xylenol orange hydroperoxide absorbance; Potency, µM (series often up to 108 µM), hits mostly inhibitors; hit rate 1.1% among 580,000; AID 1671190, 2021
Target sequence (P18054 whole entry, looked up): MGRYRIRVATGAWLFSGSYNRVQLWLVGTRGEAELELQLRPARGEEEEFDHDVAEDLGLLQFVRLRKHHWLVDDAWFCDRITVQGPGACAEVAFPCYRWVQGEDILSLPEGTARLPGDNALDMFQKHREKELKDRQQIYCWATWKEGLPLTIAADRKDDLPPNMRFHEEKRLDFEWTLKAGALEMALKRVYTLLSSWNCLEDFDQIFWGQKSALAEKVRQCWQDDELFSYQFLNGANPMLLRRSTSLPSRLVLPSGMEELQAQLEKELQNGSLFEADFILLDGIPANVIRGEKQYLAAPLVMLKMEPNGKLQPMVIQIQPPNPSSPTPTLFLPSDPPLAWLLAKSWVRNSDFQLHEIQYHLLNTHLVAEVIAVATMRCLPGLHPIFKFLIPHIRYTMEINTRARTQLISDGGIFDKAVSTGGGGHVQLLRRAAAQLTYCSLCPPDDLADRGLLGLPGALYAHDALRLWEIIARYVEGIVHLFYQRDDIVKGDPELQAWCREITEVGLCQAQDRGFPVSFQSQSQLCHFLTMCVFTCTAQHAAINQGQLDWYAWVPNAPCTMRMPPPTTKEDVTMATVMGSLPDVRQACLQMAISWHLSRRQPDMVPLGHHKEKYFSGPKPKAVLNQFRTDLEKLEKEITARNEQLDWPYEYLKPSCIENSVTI
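Hydroperoxide product was detected by ferrous iron/xylenol orange as the 573 to 405 nm absorbance ratio. Arachidonic acid at 40 uM (final) was turned over for 30 min at room temperature by 150 nM human 12hLO, pH 7.0 Hepes buffer, after 15 min compound preincubation.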
TDP1 cell CPT – qHTS for Inhibitors of human tyrosyl-DNA phosphodiesterase 1 (TDP1): qHTS in cells in presence of CPT | chicken DT40 Tdp1-/-;hTDP1 cells + 20 nM CPT, ATP luminescence, 48 h | Potency, µM (series often up to 46.2 µM), most hits filed as inhibitors | hit rate 12% among 420,000; also: nearly all actives have a fitted effect of over 55% in size
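Cell growth measured by CellTiter-Glo luminescence after a minimum 48 h, 37 C compound exposure with 20 nM CPT in Tdp1-knockout DT40 cells stably expressing hTDP1, seeded 400/well; qHTS titration format.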
Hits are given with their value; [ ] = dose if it differs, or a comment. This is one part of a sample in which hits are shown more often than they occur. Unless noted, calls follow the shape of the dose curve; as a rule, active = well fitted curve in the direction sought with a large enough effect; inconclusive = small, poorly fitted or top-dose-only effect, or another doubt; inactive = no such curve, though single readings can be large; an effect the other way counts as inactive or inconclusive.

For CCCNC(=O)c1c(NC(=O)C2COc3ccccc3O2)sc2c1CCCC2 (configuration not stated) the results were HT1080 IDH1KD tx inactive, TDP1 cell noCPT inconclusive, IL1B secr inh inactive, HT1080-NT tox inconclusive, ALOX12 inh inactive and TDP1 cell CPT 12µM.
CCn1cc(CN(C)CC(=O)N2CCCCCC2)ccc1=O was read as ALOX12 inh inactive.
Cc1ccc(CS(=O)(=O)c2ncc(Cl)c(C(=O)Nc3ccc(OC(F)F)cc3)n2)cc1 was read as HT1080 IDH1KD tx inconclusive, TDP1 cell noCPT 3.66µM, IL1B secr inh -103.4, HT1080-NT tox 16.4µM, ALOX12 inh inactive and TDP1 cell CPT 3.66µM.
CCCCc1noc2c1/C(=N\O)CC(c1ccccc1)C2 (configuration not stated) was read as HT1080 IDH1KD tx inactive, TDP1 cell noCPT inactive, IL1B secr inh inactive, HT1080-NT tox inactive, ALOX12 inh inactive and TDP1 cell CPT inactive.
Screening CC(C)NC(=O)C1(C)CCN1C(=O)C1(c2ccccc2)CCCC1 (configuration not stated) returned HT1080 IDH1KD tx inactive, TDP1 cell noCPT inconclusive, IL1B secr inh inactive, HT1080-NT tox inactive, ALOX12 inh inactive and TDP1 cell CPT inconclusive.
`CCN1C(=O)c2ccccc2Sc2ccc(NC(=O)COc3ccc(Cl)cc3)cc21` gave TDP1 cell noCPT 18µM, ALOX12 inh inactive and TDP1 cell CPT 16µM.
Screening CC(C)C(NC(=O)OCc1ccccc1)C(=O)N1CCOCCOCCOCC1 (configuration not stated) returned HT1080 IDH1KD tx inactive, TDP1 cell noCPT inconclusive, IL1B secr inh inactive, HT1080-NT tox inactive, ALOX12 inh inactive and TDP1 cell CPT inactive.
`CCc1ccc2c(c1)C(c1ccc([N+](=O)[O-])cc1)=NNC(c1ccc(Br)cc1)=N2` gave HT1080 IDH1KD tx inactive, TDP1 cell noCPT inconclusive, IL1B secr inh inactive, HT1080-NT tox inactive, ALOX12 inh inactive and TDP1 cell CPT 13µM.
O=C(NCC1(N2CCOCC2)CCCCC1)c1cccc(NC(=O)c2cccs2)c1 was read as ALOX12 inh inactive.
Screening COc1cc(/C=N/O)ccc1OCc1ccc(Cl)cc1 returned ALOX12 inh inactive.
For COc1ccc(N2CCN(C(=O)C3CCN(c4nc5ccc(C)cc5[nH]4)CC3)CC2)cc1 the results were TDP1 cell noCPT 8.2µM, ALOX12 inh inconclusive and TDP1 cell CPT 10µM.
`COCC(=O)Nc1ccc2c(c1)CN(CCc1ccccc1)C(=O)C(C)O2` (configuration not stated) gave ALOX12 inh inactive.
For Cc1cc(NC(=O)CCC(=O)N(Cc2ccco2)C(C(=O)NC2CCCC2)c2ccccc2C)no1 (configuration not stated) the results were HT1080 IDH1KD tx inactive, TDP1 cell noCPT 23µM, IL1B secr inh inactive, HT1080-NT tox inactive, ALOX12 inh inactive and TDP1 cell CPT 23µM.
Screening O=[N+]([O-])c1ccc(-c2csc(NN=C3CCCC3)n2)cc1 returned HT1080 IDH1KD tx inactive, TDP1 cell noCPT 10µM, IL1B secr inh inconclusive, HT1080-NT tox inconclusive, ALOX12 inh inactive and TDP1 cell CPT 4.1µM.
O=C(NC1CCCCC1)C1CCCN(c2cnc3nccnc3c2)C1 (configuration not stated) was read as ALOX12 inh inactive.
For O=C(Nc1cccnc1)c1cccc(-c2cc3ccccc3oc2=O)c1 the results were HT1080 IDH1KD tx inactive, TDP1 cell noCPT inactive, IL1B secr inh inactive, HT1080-NT tox inactive, ALOX12 inh inactive and TDP1 cell CPT inactive.
Screening Cc1cc(C(=O)COC(=O)c2ccc(CO)cc2)c(C)s1 returned ALOX12 inh inactive.
`CCOc1ccc(OCC)c(Nc2nc3ccccc3c3nnc(C)n23)c1` gave TDP1 cell noCPT inconclusive, ALOX12 inh inactive and TDP1 cell CPT inactive.
Screening O=C(C[C@H]1C[C@@H]2c3cc(NS(=O)(=O)c4ccccc4)ccc3O[C@@H]2[C@H](CO)O1)NC1CCCC1 returned HT1080 IDH1KD tx inactive, TDP1 cell noCPT inactive, IL1B secr inh inactive, HT1080-NT tox inactive, ALOX12 inh inactive and TDP1 cell CPT inactive.
COc1ccc(CCNC(=O)c2ccc3c(c2)N(Cc2ccc(Cl)cc2)CCS3)c(OC)c1 was read as ALOX12 inh inactive.
COc1cc(NC(=O)c2nnn(Cc3ccc(SC)cc3)c2N)cc(OC)c1 was read as HT1080 IDH1KD tx inactive, TDP1 cell noCPT 29µM, IL1B secr inh inactive, HT1080-NT tox inactive, ALOX12 inh inactive and TDP1 cell CPT 18µM.
For CC1CC(N(C(=O)c2ccc(Cl)cc2)c2ccccc2)c2ccccc2N1C(=O)c1ccco1 (configuration not stated) the results were HT1080 IDH1KD tx inconclusive, TDP1 cell noCPT 5.8µM, IL1B secr inh inconclusive, HT1080-NT tox inconclusive, ALOX12 inh inactive and TDP1 cell CPT 11.6µM.
For O=C1CCCN2N=C(SCC(=O)Nc3cccc(Cl)c3)SC2=N1 the results were HT1080 IDH1KD tx inactive, TDP1 cell noCPT 21µM, IL1B secr inh inactive, HT1080-NT tox inconclusive, ALOX12 inh inactive and TDP1 cell CPT 16µM.
Screening COc1cc(F)c(C2=CC(=O)C[C@H](c3ccc(F)cc3)C2)cc1F returned HT1080 IDH1KD tx inactive, TDP1 cell noCPT inactive, IL1B secr inh inactive, HT1080-NT tox inactive, ALOX12 inh inactive and TDP1 cell CPT inconclusive.
Screening O=S(=O)(c1cccc2ccccc12)N1CCN(c2nc(-c3cccs3)nc3ccccc23)CC1 returned HT1080 IDH1KD tx inactive, TDP1 cell noCPT 10µM, HT1080-NT tox inactive and TDP1 cell CPT inconclusive.
CCOC(=O)C1(C)/C(=N/Nc2ccccc2OC)C(=O)C(=O)N1c1ccccc1 (configuration not stated) was read as HT1080 IDH1KD tx inactive, TDP1 cell noCPT 13µM, IL1B secr inh inactive, HT1080-NT tox inactive, ALOX12 inh inconclusive and TDP1 cell CPT 23µM.
For Nc1c(-c2nc3ccccc3[nH]2)c2ccccn2c1C(=O)c1ccccc1 the results were ALOX12 inh inactive.
Screening COc1ccccc1C(=O)NC(CCSC)C(=O)OCC(=O)N1CCN(S(=O)(=O)c2ccc(C)cc2)CC1 (configuration not stated) returned HT1080 IDH1KD tx inactive, TDP1 cell noCPT inconclusive, IL1B secr inh inactive, HT1080-NT tox inactive, ALOX12 inh inconclusive and TDP1 cell CPT inactive.
O=C(Cn1cc2c(n1)CCCC2)N1CCOCC1 was read as HT1080 IDH1KD tx inactive, TDP1 cell noCPT inactive, IL1B secr inh inactive, HT1080-NT tox inactive, ALOX12 inh inactive and TDP1 cell CPT inactive.
Screening COc1ccc(Nc2nc(-c3cccc([N+](=O)[O-])c3)nc3ccccc23)cc1 returned HT1080 IDH1KD tx inconclusive, TDP1 cell noCPT 14.6µM, IL1B secr inh inactive, HT1080-NT tox inconclusive, ALOX12 inh inactive and TDP1 cell CPT inconclusive.
Cc1cc(-c2cc(N)n(-c3ccccc3)n2)c(C)n1C1CCCC1 was read as HT1080 IDH1KD tx inactive, TDP1 cell noCPT inconclusive, IL1B secr inh inactive, HT1080-NT tox inconclusive, ALOX12 inh inactive and TDP1 cell CPT 29µM.
`CC(C)Nc1nc2c(S(=O)(=O)c3cccc(Cl)c3)nnn2c2ccsc12` gave TDP1 cell noCPT inactive, ALOX12 inh inactive and TDP1 cell CPT inactive.
